From PubChem BioAssay
The full list was thinned out, with hits kept by preference.
HTT ATP protect – protects HTT-Q103 PC12 cells, measured by ATP. Potency, µM (highest dose often 56.4 µM), for inactives: cytoprotection (ATP increase), hits mostly activators. 0.14% of 230,000 active. PC12 HTT-Q103 induced, cytoprotection, ATP luminescence, 40 h. AID 1471; further: % of control where 0% means no effect; nearly all actives have a fitted effect of over 45% in size
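PC12 cells with ecdysone-inducible HTT exon 1 Q103-GFP, induced with 100 nM tebufenozide and co-treated with library compounds in a dose series (1536-well, 1500 cells/well). Cytoprotection read as ATP content by ATPlite luminescence.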
Epigenetic derep – regulators of epigenetic silencing causing reporter derepression in mouse cells. murine LDR cells, GFP reporter derepression, 30 h. Potency, µM (titrated, usually from 53.9 µM), for inactives: at the highest dose GFP activation, actives largely listed as activators. 0.2% of 280,000 active. AID 1865; further: % of control where 0% means no effect; nearly all actives have a fitted effect of over 60% in size
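Murine LDR cells carrying a silenced, genomically integrated CMV-driven GFP reporter were exposed to compound for 30 hours at 37 C. After PBS washes, GFP-positive cells (20–120 um objects) were counted by laser-scanning microplate cytometry.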
TSG101-PTAP inh – blocks PTAP/TSG101 interaction to inhibit HIV-1 budding; Q99816; Fluorescence polarization, FITC-PTAP peptide / Tsg101 binding; Potency, µM (titrated, usually from 115 µM), for inactives: at the highest dose activity change, negative = inhibition, most hits filed as inhibitors; 340,000 tested, under 10 active; active means well fitted inhibition curve with a large enough effect in the main read-out, with a control signal flat, not every such curve was filed as active; inconclusive means small, poorly fitted or top-dose-only effect, or effect the other way, or a change in a side signal; inactive means no such curve, though single readings can be large or run the other way; further: % of control where 0% means no effect
Target sequence (Q99816 whole entry, looked up): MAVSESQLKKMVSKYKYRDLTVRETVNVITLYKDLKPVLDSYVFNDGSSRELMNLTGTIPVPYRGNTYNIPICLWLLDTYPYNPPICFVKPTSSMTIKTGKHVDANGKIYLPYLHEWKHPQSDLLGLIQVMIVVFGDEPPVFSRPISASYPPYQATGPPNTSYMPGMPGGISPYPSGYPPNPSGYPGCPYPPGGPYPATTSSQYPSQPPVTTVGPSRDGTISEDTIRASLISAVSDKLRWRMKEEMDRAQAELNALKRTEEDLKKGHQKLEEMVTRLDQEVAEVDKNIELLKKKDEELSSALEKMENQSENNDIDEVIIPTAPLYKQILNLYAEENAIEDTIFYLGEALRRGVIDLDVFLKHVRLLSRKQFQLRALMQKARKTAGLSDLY
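Steps: Tsg101 binding domain dispensed (10 uM final), compounds pinned in DMSO, FITC-labeled PTAP-motif peptide added (50 nM final); after 20 min binding at room temperature, polarization measured.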
Anesthetic bind – binds horse apoferritin like a general anesthetic; apoferritin/1-aminoanthracene competitive binding, fluorescence; Potency, µM (titrated, usually from 77.5 µM), for the others: at the top dose activity change, negative = displacement, actives largely listed as inhibitors; AID 485281; 0.074% of 350,000 active; further: on the % scale 0 is the no-effect control and ±100 the full control effect; nearly all actives have a fitted effect of over 20% in size
Target sequence (P02791 2-175 limits assumed): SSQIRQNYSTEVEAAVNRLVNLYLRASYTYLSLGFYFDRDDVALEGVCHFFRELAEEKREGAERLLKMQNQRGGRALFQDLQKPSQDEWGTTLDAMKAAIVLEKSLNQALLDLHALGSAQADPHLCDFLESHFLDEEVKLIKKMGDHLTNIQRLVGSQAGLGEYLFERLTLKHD
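In PBS, apoferritin at 10 uM is loaded with 1-AMA from a 50% saturated solution. After 10 min of compound exposure at ambient temperature, reduced 535 nm fluorescence indicates probe displacement.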
HTT aggregate – reduces HttQ103-GFP aggregates in PC12 cells | PC12 HttQ103-GFP aggregates, Acumen cytometry, 40 h | Potency, µM (highest dose often 46.1 µM), for the others: at the top dose activity change, negative = inhibition, hits mostly inhibitors | AID 1688 | 1.1% of 220,000 active; further: on the % scale 0 is the no-effect control and ±100 the full control effect; nearly all actives have a fitted effect of over 60% in size
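Aggregate formation scored by laser-scanning cytometer (488 excitation, 500–530 emission) in lysed PC12 cells expressing Q103-GFP after 100 nM tebufenozide induction; library tested in dose series, with ATPLite reagent added in the multiplex.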
PINK1 modulator – changes PINK1 expression. PINK1 immunofluorescence, high-content cytometry, 24 h. Potency, µM (top dose mostly 76.6 µM), for inactives: at the highest dose activation (PINK1 increase), hits mostly activators. 0.2% of 410,000 active. AID 624263; active means well fitted activation curve with a large enough effect; inconclusive means small, poorly fitted or top-dose-only effect; cell line not stated here; further: % of control where 0% means no effect; nearly all actives have a fitted effect of over 65% in size
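PINK1 protein, normally rapidly degraded, was detected by immunofluorescence after 24 hour compound treatment of a stable cell line. Titration data (5 concentrations) came from laser-scanning cytometry, with CCCP-treated wells as controls.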
* hit, by the source's call; ? = inconclusive; / = no result shown; ! = a repeat was not active; [ ] = remark or other dose. Unless noted, the call rests on the fitted dose curve; in most records, active means well fitted curve in the direction sought with a large enough effect; inconclusive means small, poorly fitted or top-dose-only effect, or another doubt; inactive means no such curve, though single readings can be large; an effect the other way counts as inactive or inconclusive. Potency means the concentration at half of the fitted maximal effect.

SMILES	HTT ATP protect	Epigenetic derep	TSG101-PTAP inh	Anesthetic bind	HTT aggregate	PINK1 modulator
Cc1ccc(-n2c(-c3ccccc3)c[n+]3c2CCC3)cc1	-37%	0%	-2%	-6%	8.9µM*	0%
COc1ccc(N=c2oc3c(OC)cccc3cc2C(=O)NCc2ccco2)cc1OC	-50%[10 µM]	13µM*	-3%	-16%	?	?
COc1ccc(NC(=O)Nc2nc(C)cc(C)n2)c(OC)c1	/	-2%	-12%	-3%	28µM*	0%
CCc1cc(=O)n2c([nH]c3ccccc32)c1C#N	-39%	4%	0%	-3%	?	-1%
CCn1c(C(=O)N2CCCC(C(=O)NCCCOC)C2)cc2sccc21 (centres undefined)	/	7%	/	9%	/	2%
N/C(=N\OC(=O)COc1ccccc1)c1cccnc1	32%	-1%	-4%	-2%	-10%	3%
CCCn1c(NC(=O)c2cccc(C)c2C)nc2ccccc21	-57%	1%	-2%	-18%	6.3µM*	14%
CCOC(=O)C1=C(CN(CC)Cc2ccccc2)NC(=O)NC1c1ccc(OC(C)C)cc1 (centres undefined)	/	-2%	/	74%	/	?
CCc1ccccc1N(C)C(=O)CCc1nc(-c2ccc(C)cc2)no1	-66%	1%	2%	84%	11µM*	0%
CCOC(=O)c1cnc(N2CCN(c3ccc(C)cc3C)CC2)c2ccccc12	/	5%	/	-20%	/	2%
CCc1ccc(NC(=O)c2sc3nc(C)c(C(=O)Nc4ccc(C)cc4C)c(-c4ccco4)c3c2N)cc1	/	18µM*	/	46%	/	14%
Cc1cc(C)n(C(=O)/C(C#N)=N\Nc2ccccc2[N+](=O)[O-])n1	-29%	-1%	-1%	-22%	2%	3%
COc1cc(/C=C(\C#N)c2nc3ccccc3o2)ccc1O	0%[10 µM]	2.2µM*	?	-4%	4%[9.22 µM]	7%
COc1ccccc1/C=C/c1nc(C#N)c(NCc2ccccc2)o1	/	13%	/	461%	/	12%
Cc1ccc2c(/C=C/c3ccc(N(C)C)cc3)ccnc2c1	/	/	/	/	/	4%
CCOC(=O)c1nn(-c2ccc(Cl)cc2)c(=O)c(C#N)c1C	/	/	0%	3%	/	2%
Cc1nn(C)c(C)c1CN(C)S(=O)(=O)c1ccc2ccccc2c1	?	-2%	1%	5%	7.9µM*	1%
CO[C@H]1[C@H](NC(=O)c2cccs2)c2ccccc2C12CCN(Cc1cccn1-c1ccccn1)CC2	/	/	/	/	/	0%
COc1cccc(C2(CC(=O)N3CCN(c4ccccc4O)CC3)CC(=O)N(C3CCCC3)C2=O)c1 (centres undefined)	/	/	/	/	/	0%
CC1=C(CC(=O)c2ccc(Cl)cc2)C(=O)c2ccccc2C1=O	-152%	6%	1%	-14%	3.5µM*	3%[38.3 µM]
COc1cc(-c2cc(C)c3c(OC)ccc(OC)c3n2)cc2c1OCCN(C(=O)CCn1ccc(C)n1)C2	/	/	/	/	/	0%
Cc1cccc(OCCSCc2nc3ccccc3[nH]2)c1	-19%	0%	-5%	?	-15%	3%
COc1ccc2c(c1)-c1nc(-n3ncc(C(=O)NC[C@@H]4CCCN5CCCC[C@H]45)c3C)ncc1CC2	/	/	/	/	/	0%
c1ccc2c(c1)oc1c(NCc3ccc4c(c3)OCO4)ncnc12	4%[10 µM]	0%	2%	-14%	11µM*	-1%
CC(C)(C)n1ncc(Oc2ccccc2[N+](=O)[O-])c(Cl)c1=O	/	-1%	0%	5%	13µM*	16%
SMILES	HTT ATP protect	Epigenetic derep	TSG101-PTAP inh	Anesthetic bind	HTT aggregate	PINK1 modulator
CC(NC(=S)Nc1ccc(S(=O)(=O)N2CCOCC2)cc1)C1CC2CCC1C2 (centres undefined)	-27%[10 µM]	-1%	0%	-21%	?	40µM*
COC(=O)C1CCN(Cc2ccc3c(c2)CN(C(=O)c2cc4ccccc4n2C)CCO3)CC1	/	/	/	/	/	0%
CC(=O)N(Cc1ccc(F)cc1)C1=C(NCCc2ccccc2)C(=O)c2ccccc2C1=O	-157%	2%	-3%	?	7.1µM*	-1%
O=C1NCN(c2ccccc2)C12CCN(CCCC(c1ccc(F)cc1)c1ccc(F)cc1)CC2	?	?	-5%	-19%	14µM*	1%
Cc1cc(C(=O)NCc2nc(-c3cccc(NC(=O)c4ccccc4)c3)oc2C)nc(C)n1	/	/	/	/	/	0%
Cc1cc(C)n(-c2ccc3cccc(NS(C)(=O)=O)c3n2)n1	-59%	-1%	-8%	-9%	8.9µM*	2%
CC(=O)c1ccc(F)c(-c2cc(C)cc3c2OC(CNC(=O)c2csc(C)n2)C3)c1 (centres undefined)	/	/	/	/	/	0%
Cc1oc2ccc(O)c(CN(C)Cc3ccccc3)c2c1C(=O)Nc1cccc(Cl)c1C	/	2%	/	-3%	/	6%
CC(C)(C)c1ccc(-n2nc(C(N)=O)c(O)cc2=O)cc1	-33%	0%	0%	0%	10%	1%
CCC(C)n1c(NC(=O)c2ccccc2)c(C#N)c2nc3ccccc3nc21 (centres undefined)	-85%	20µM*	15%	-20%	?	?
CC1Cc2ccccc2N1C(=O)CSc1nnc(N)s1 (centres undefined)	/	/	-5%	?	/	-1%
Cc1ccc(NC(=O)c2ccc(NC(=O)C3CCCC3)cc2)c(C)c1	/	/	/	/	/	0%
O=C(Cn1cnc2ccccc2c1=O)OCC(=O)c1ccc2c(c1)OCCO2	-4%	-2%	-4%	16µM*	0%	-1%
